Screens (PubChem BioAssay)
tim23-1 inh – growth inhibitors of tim23-1 mutant yeast | S. cerevisiae tim23-1 growth, BacTiter-Glo luminescence, 24 h | inhibition, % at 20 µM | hit rate 1.3% among 330,000 | AID 463212;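 active = growth inhibition of the mutant yeast at or above 50%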;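 note: temperature-sensitive mutant grown at 25 °C; plate controls were DMSO-treated mutant yeast for no effect and medium wells lacking yeast for full effect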
PfHsp90 yeast 2 – reduces growth (ATP signal) of yeast expressing P. falciparum Hsp90. S. cerevisiae expressing PfHsp90, BacTiter-Glo ATP, 48 h; yeast lacking PDR1 and PDR3 efflux regulators. hit rate 0.32% among 310,000. inhibition, % at 9.4 µM. AID 504621;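 active = every replicate shows inhibition above about 80%, whatever the replicate mean, limit read from the data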;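 note: 0% = DMSO neutral controls and 100% = 20 µM radicicol positive controls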
tim10-1 inh – growth inhibitors of tim10-1 mutant yeast; S. cerevisiae tim10-1 ts strain growth, BacTiter-Glo, 24 h; inhibition, % at 20 µM; hit rate 2.2% among 330,000; AID 463190;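 active = inhibition of at least 40%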;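 note: mutant grown at 25 °C; 0% = DMSO wells with yeast and 100% = wells holding no yeast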
Calb FLC – C. albicans growth modulation with fluconazole; AID 1979; hit rate 0.57% among 300,000; growth inhibition, % (concentration not given with the values); C. albicans CaCi-2 (fluconazole-resistant clinical isolate) + fluconazole, Alamar Blue growth, 48 h;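 active = growth inhibition above about 58% in most replicates, limit read from the data, passing the limit was not always enough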;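 note: all wells also contain fluconazole at 8 µg/ml as a sub-toxic cotreatment; 0% = median of DMSO wells and 100% = median of geldanamycin control wells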
SKKanGAS inh – SKKanGAS growth inhibition; S. pyogenes SKKanGAS, kanamycin growth, BacTiter-Glo, 6 h; inhibition, % at 7.5 µM; hit rate 1.3% among 300,000; AID 1662;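 active = mean replicate score, as percent of positive control median, at least 50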;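 note: strain carries kanamycin resistance gene driven by streptokinase promoter and grows in 40 µg/ml kanamycin; loss of luminescence reflects streptokinase promoter inhibition or plain growth inhibition; 0% = median of DMSO wells and 100% = positive control at its reference dose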
TIM10 inh – TIM10 yeast growth inhibition. inhibition, % at 10 µM. hit rate 1.4% among 330,000. S. cerevisiae TIM10 strain growth, BacTiter-Glo luminescence, 24 h. AID 463195;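 active = inhibition of 40% or more at the single tested concentration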;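 note: wild-type TIM10 isogenic control strain grown at permissive 25 °C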
Active calls of the source: *; ? = inconclusive; / = no result shown. Hits are enriched below; roughly 4.7% of the tested compounds scored in any of these assays.

SMILES	tim23-1 inh	PfHsp90 yeast 2	tim10-1 inh	Calb FLC	SKKanGAS inh	TIM10 inh
COc1ccc(-c2c/c(=N\c3nc(-c4ccccc4)c(C)s3)c3ccccc3o2)cc1O	15	-18	11	-3	59*	7
Cc1noc(C)c1C(=O)Nc1ccccc1N1CCOCC1	8	-5	8	/	/	-4
COc1ccc(CNC(=O)CSc2nnc(-c3ccc(NC(C)=O)cc3)n2C)cc1	9	-100	8	15	-2	-10
COC(=O)[C@H](Cc1ccccc1)NC(=O)Cn1ccc(NC(=O)OCc2ccccc2)nc1=O	14	4	8	/	/	-4
Cc1nnsc1C(=O)NC1CCCc2c1cnn2-c1ccc(C(C)(C)C)cc1 (stereo unspecified)	7	5	3	2	-2	17
S=C(Nc1cccnc1)N1CCN(c2ccccc2Cl)CC1	1	8	-8	-2	-3	-7
O=C(Nc1ccccc1C(=O)O)c1ccc(Br)c(S(=O)(=O)NCc2ccccc2)c1	6	-1	7	12	21	5
O=c1c(C(c2ccccc2)c2c(O)sc3ccccc3c2=O)c(O)sc2ccccc12	31	/	-217	-6	97*	-6
Cc1ccccc1OCC(=O)Nc1ccccc1N1CCCCC1	21	-18	16	2	57*	-6
COc1ccc(-c2cc(C(=O)NNC(=S)NC(=O)c3c(-c4ccccc4)noc3C)[nH]n2)cc1	8	-26	29	81*	93*	8
COc1ccc(C(O)(C(=O)NNc2ccc(C)cc2)c2cccs2)cc1 (stereo unspecified)	20	1	0	110*	3	-1
O=C(Cn1nc(CNc2ccc(Cl)cc2)[n+]2c1CCCCC2)c1ccc(Br)cc1	12	13	37	0	84*	21
O=C(CCN1CCOCC1)NC1CCCN(Cc2ccccc2F)C1 (stereo unspecified)	-11	-30	-11	-6	-2	-3
C[C@H](CO)N1C[C@H](C)[C@@H](CN(C)C(=O)Nc2ccc(C(F)(F)F)cc2)Oc2ccc(NC(=O)Cn3cnnn3)cc2C1=O	-1	13	-2	/	/	-1
CCCn1c(=O)c(C#N)cn(C2CC2)c1=O	9	16	-4	3	2	6
O=C(O)c1ccc(C(=O)c2cc([N+](=O)[O-])cc([N+](=O)[O-])c2)cc1	/	8	/	/	/	/
CCOC(=O)[C@@H]1[C@H]2COc3cc(OC)ccc3[C@@H]2N2C(=O)N(c3ccccc3)C(=O)[C@]12C	35	-1	10	/	/	19
Cc1ccc(/C=C/C2=NN(Cc3ccc(Cl)c(Cl)c3)C(=O)CC2)cc1	-1	/	13	-11	54*	-17
COC(=O)c1ccc(Oc2nc3ccccc3n3c(C)nnc23)cc1	22	17	3	-7	53*	4
CC(Oc1cccc(Cl)c1)C(=O)Nc1ccccc1C(=O)N1CCCCC1 (stereo unspecified)	23	2	26	3	-4	16
Cc1ccccc1Cn1nnc2c1C(=O)c1ccccc1C2=O	2	-18	25	-16	30	18
c1ccc(-c2nc(N3CCCCCC3)c3ccccc3n2)nc1	-22	/	0	-3	109*	24
COc1ccc2cc(C(=O)C3CCCN(Cc4cccc(C)n4)C3)ccc2c1 (stereo unspecified)	43	2	38	-6	79*	-3
O=C(Nc1cccc(C(F)(F)F)c1)c1ccco1	14	/	5	-2	-5	16
CC(C)c1ccc(OCC(=O)NNC(=S)NC(=O)c2cccs2)c(Br)c1	31	-16	34	-2	78*	23
SMILES	tim23-1 inh	PfHsp90 yeast 2	tim10-1 inh	Calb FLC	SKKanGAS inh	TIM10 inh
CC1CCN(Cc2c(C(=O)N/N=C/c3cc(Br)ccc3O)nnn2-c2nonc2N)CC1	25	-8	17	82*	80*	14
O=C(Cn1cnc2c(nnn2Cc2ccc(Cl)cc2)c1=O)NC1CCCC1	17	/	13	-5	-7	8
COCCN1C=C2C(=O)C(C)(OC(=O)CCC(=O)OC)C(=O)C(Br)=C2C=C1c1ccc(OC)cc1 (stereo unspecified)	20	5	11	12	8	13
O=C(CSC(=S)N1CCCCC1)Nc1nc(-c2ccccc2)c(-c2ccccc2)o1	12	/	17	48	50*	-5
COc1ccc(C(CNC(=O)c2[nH]c(C)c(C(C)=O)c2C)N2CCOCC2)cc1 (stereo unspecified)	-5	/	3	/	/	1
c1ccc(-c2csc3ncnc(N4CCc5ccccc5C4)c23)cc1	/	-16	/	16	89*	/
C=CC[C@@H](CC(=O)OC(C)(C)C)C(=O)OC[C@H]1CCCN1C(=O)[C@@H](CC=C)CC(=O)N(CCO)Cc1ccccc1	12	2	4	/	/	6
O=Cc1c(-c2ccc(Cl)cc2)oc2ccc(O)cc12	26	/	-13	4	-2	8
CN(CC(=O)Nc1ccccc1C(=O)NC1CC1)Cc1cccs1	14	5	9	/	/	5
COc1ccc(C(=O)NNc2ccccc2)cc1OC	12	0	-15	106*	/	-33
COc1cc(/C=C2\SC(=Nc3ccccc3)N(CCc3c[nH]c4ccccc34)C2=O)ccc1OC(C)C(=O)O (stereo unspecified)	16	1	38	32	54*	15
O=c1[nH]c2ccc(Cl)cc2c(-c2ccccc2)c1N1CCN(c2ccccn2)CC1	42	-48	5	27	84*	14
Cc1ccc2cccc(NS(=O)(=O)c3ccccc3)c2n1	18	/	10	63	55*	7
COc1ccccc1OC(=O)CCN1c2ccccc2Sc2ccccc21	25	-4	17	0	3	10
CCn1c(=O)c2c(O)cc(=O)oc2c2ccccc21	40	/	25	6	-1	29
Cc1ccc(C)c(S(=O)(=O)N2CCN(Cc3ccc(O)c4ncccc34)CC2)c1	30	-53	29	110*	?	-68
CC(Nc1cc(C)cc(C)c1)=[N+](C)CCNS(=O)(=O)c1ccc(Cl)cc1	9	8	12	-7	-1	5
O=[N+]([O-])c1ccc(/C=N/NC(=S)Nc2ccc(Cl)cc2Cl)s1	44	-28	16	107*	77*	7
COc1ccc(CCNC(=O)c2c(O)c3ccccc3n(C)c2=O)cc1	35	-3	-37	96*	8	-23
O=C(COC(=O)CCC(=O)c1ccccc1)Nc1nnc(-c2ccccc2)o1	-16	/	-4	16	39	-2
Cc1ccc2nc(NC(=O)c3ccccn3)sc2c1	4	19	-9	-33	85*	7
CC(C)(C)c1ccc2c(c1)OC(C(=O)N/N=C\c1ccncc1)CO2 (stereo unspecified)	7	2	-64	3	-20	-79
CCc1ccc(/C=C/C(=O)c2cc(Br)ccc(=O)c2O)cc1	12	66	18	94*	106*	16
Cc1ccc2c(c1)[C@@H]1[C@H](CO2)[C@H](c2ccccc2)[C@]2(C)C(=O)N[C@H](C)C(=O)N12	10	31	-14	/	/	-1
